The campaign covered roughly 7,900 compounds. About 400 (5.1%) showed an effect of 50% or more. The sample as a whole holds a higher share of strong results than the screen did.

Sequence of Parkinson's disease protein 7 (PARK7/DJ1) (Q99497 whole entry, looked up, the tested form may be a part): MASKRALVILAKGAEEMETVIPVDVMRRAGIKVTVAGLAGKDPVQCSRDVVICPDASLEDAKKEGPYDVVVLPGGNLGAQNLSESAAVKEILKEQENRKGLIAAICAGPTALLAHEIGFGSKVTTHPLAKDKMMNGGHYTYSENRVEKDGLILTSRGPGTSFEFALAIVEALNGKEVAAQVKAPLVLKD

This experiment addresses Parkinson's disease protein 7 (PARK7/DJ1) (human, UniProt Q99497). Briefly: primary screen, percent inhibition; read as competition with a fluorescent probe by fluorescence polarization; higher = more effect of the substance. The conditions noted are these: 100 µM. The essentials:
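Fluorescence-polarization probe displacement (JYQ-107, 20 nM final, 2 h) after 2 h preincubation of PARK7 (0.2 μM final) with each fragment at 100 μM final. Read-out ex/em 480/520 nm; remaining activity derived from FP signal loss relative to reference controls.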
As for `C=CC(=O)NCc1cnn2ccccc12`, the Inhibition % was found to be 19.8%.

In the case of `O=C(CCl)Nc1cccc(C(=O)O)c1`, the Inhibition % is reported as 13.2%.

As to `Cl.NCCN1C(=O)CSC1=O`, the Inhibition % is given as 75.6%.

For `CN(C(=O)CCl)C1CCCCC1`, the Inhibition % is on record as 92.5%.

With `COc1ccc(CS(=O)(=O)F)cc1[N+](=O)[O-]`, the Inhibition % was found to be 18.4%.

With `O=C(CCl)c1ccc(O)cc1`, the Inhibition % is 86.7%.

With `C=CC(=O)N1CCC(c2nc(C(F)(F)F)c[nH]2)CC1`, the Inhibition % amounted to 0.0839%.

Turning to `C=CC(=O)Nc1ccc2c(c1)N(C)CCO2`, the Inhibition % is 52.4%.

For `Cn1cc(C(=O)O)c(CCCCl)n1`, the Inhibition % came out at 6.81%.

As to `Cc1cc(C)nc(S)c1`, the Inhibition % came to 6.52%.

For the molecule `O=C1N(c2ccccc2)C(c2ccco2)C1(F)F` (stereo not shown), the Inhibition % was 3.32%.

On to `Cc1ccn(S(=O)(=O)c2ccc(C(C)(C)C)cc2)n1`, for which the Inhibition % was determined as 4.34%.

For `O=C(c1cccs1)N1CCCC(CS(=O)(=O)F)C1` (stereo not shown), the Inhibition % was 90.1%.

As to `Cc1cc(C#N)cc(C(=O)O)n1`, the Inhibition % was 4.24%.

For the molecule `Cc1nn(C)c(C)c1C1CCCN1C1CCOC1=O` (stereo not shown), the Inhibition % was determined as 4.25%.

Take `CCn1c(N)c(C(=O)CCl)c(=O)[nH]c1=O`: the Inhibition % is on record as 4.93%.

Consider `O=C1SCCN1CC(=O)N1CCCc2ccccc21`, for which the Inhibition % turned out to be 7.03%.

Turning to `N#Cc1n[nH]c2ccccc12`, the Inhibition % worked out at 5.12%.

Turning to `O=C(O)c1csc(NS(=O)(=O)C=Cc2ccccc2)c1`, the Inhibition % is recorded as 62.5%.

As for `C#CCN1CCN(c2oc(-c3ccco3)nc2C#N)CC1`, the Inhibition % stood at 53.7%.

Take `COc1ccc(C(=O)CCl)cc1Cl`: the Inhibition % came out at 95.9%.

`O=S(=O)(F)c1ccc(Cn2cnc(Br)n2)cc1`: the Inhibition % amounted to 12.6%.

As to `O=C(NNS(=O)(=O)c1cccc(S(=O)(=O)F)c1)C1CCC1`, the Inhibition % was 99.9%.

With `Sc1nnnc2ccccc12`, the Inhibition % is given as 3.52%.

`Cc1ccc(NC(=O)NC(=O)CCl)cc1`: the Inhibition % is 8.73%.

Consider `CC(C)CC(=O)NNS(=O)(=O)c1ccc(S(=O)(=O)F)cc1`, for which the Inhibition % was 30.6%.

For `Cc1nc(SC2CC(C)OC2=O)nc(C)c1C` (stereo not shown), the Inhibition % is recorded as 3.23%.

Turning to `C=CC(=O)N1CC(c2ccccc2)C1`, the Inhibition % was 12.4%.

For `O=C(O)c1ccc(NS(=O)(=O)C=Cc2ccccc2)cc1`, the Inhibition % was found to be 6.88%.

For `O=C(NNS(=O)(=O)c1ccc(S(=O)(=O)F)cc1)C1CCC1`, the Inhibition % was determined as 10.2%.

Take `Cc1cc(C(=O)CCl)c(C)n1C(C)C`: the Inhibition % came to 96.9%.

Consider `O=C(NCCS(=O)(=O)F)c1ccccc1`, for which the Inhibition % was 13.4%.

As for `NC(=O)Nc1ccc(S(=O)(=O)F)cc1`, the Inhibition % was 18.9%.

Take `COC(=O)C1CC(S(=O)(=O)F)CN1C(=O)C1CC1C` (stereo not shown): the Inhibition % is 13.7%.

With `C=CC(=O)Nc1cnn(COC)c1`, the Inhibition % turned out to be 17.1%.

With `CC1(C)NC(=O)N(CCS(=O)(=O)F)C1=O`, the Inhibition % is reported as -4.21%.

`COC(=O)c1ccc(S(=O)(=O)F)cc1F`: the Inhibition % is reported as 4.21%.

Turning to `NC(=O)CCN(C(=O)CCl)c1ccccc1`, the Inhibition % worked out at 67.4%.

In the case of `O=C(CCl)NCc1ccc(N2CCOCC2)nc1`, the Inhibition % stood at 15.2%.

Take `O=C1OCCC1N1CCOC(c2nccs2)C1` (stereo not shown): the Inhibition % is 13.9%.

For the molecule `C=CC(=O)NCc1ccnc(C)n1`, the Inhibition % was found to be 7.47%.

Take `COC(=O)c1sccc1NC(=O)CCl`: the Inhibition % is 3.83%.

Turning to `O=C(CCl)NCCc1ccc(Cl)cc1Cl`, the Inhibition % came out at 23.1%.

On to `O=C(CCl)N1CCCC1=O`, for which the Inhibition % was found to be 79.2%.

In the case of `Cc1cccc(C)c1NC(=O)Cn1cnc(C#N)n1`, the Inhibition % worked out at 6.38%.

For `C=CC(=O)N1CCCC2(CCCOC2)C1` (stereo not shown), the Inhibition % is listed as 11.3%.

Regarding `O=C(CCl)Nc1ccc(Br)cc1F`, the Inhibition % was found to be 71.1%.

For the molecule `Cc1ccc(-c2nnc(SC3CC(C)OC3=O)o2)cc1` (stereo not shown), the Inhibition % came out at 7.51%.

With `O=C(CCl)N1c2ccccc2Sc2ccccc21`, the Inhibition % is 1.08%.

Turning to `NC(=O)c1c(NC(=O)CCl)sc2c1CCC2`, the Inhibition % was found to be 38.6%.

For the molecule `O=c1[nH]nc(-c2ccc(F)cc2)o1`, the Inhibition % was 6.22%.

Take `NC(=O)CCc1ccc(C(=O)CCl)cc1`: the Inhibition % was 82.5%.

Turning to `N#Cc1nc(-c2ccco2)oc1N1CCN(C(=O)CCl)CC1`, the Inhibition % turned out to be 51.4%.

As for `CN1CCOC(CNS(=O)(=O)C=Cc2ccccc2)C1` (stereo not shown), the Inhibition % is given as 6.48%.

Consider `O=C1SCCN1CN1CCN(c2ccccc2F)CC1`, for which the Inhibition % was 3.81%.

As for `C=CC(=O)NC1C2CCOC2C12CCCC2` (stereo not shown), the Inhibition % is 5.2%.

For the molecule `O=C(NC1CCN(C2CCOC2=O)CC1)c1cccs1` (stereo not shown), the Inhibition % is on record as 7.52%.

Consider `CNC(=O)C(NC(=O)CCl)c1ccccc1` (stereo not shown), for which the Inhibition % was 8.83%.

`CN(CCOc1ccc(Cl)cc1)C(=O)CCl`: the Inhibition % turned out to be 63.6%.

For `N#Cc1nncn1CC(=O)Nc1ccc(C(F)(F)F)cc1`, the Inhibition % is on record as 26.2%.

In the case of `O=S(=O)(F)c1ccccc1Br`, the Inhibition % is listed as 44.3%.

Consider `N#CC(=Cc1ccc(Cl)cc1)C(=O)Nc1ccncc1`, for which the Inhibition % is 2.9%.

In the case of `O=S1(=O)C=CC(c2ccccc2)C1` (stereo not shown), the Inhibition % is given as 12.1%.

Regarding `O=C(O)Cc1ccc(NC(=O)CCl)cc1`, the Inhibition % was 43.8%.

With `O=c1onc(-c2cccnc2)n1C1C=CCCC1` (stereo not shown), the Inhibition % worked out at 54.8%.

Take `COc1ccccc1CNC(=O)CCl`: the Inhibition % is reported as 28%.

As to `COc1ccc(CN(C(=O)CCl)C2CC2)cc1`, the Inhibition % was 15.6%.

With `O=S(=O)(F)c1ccc(F)cc1`, the Inhibition % was 2.62%.

For `O=S(=O)(F)c1coc2ccccc12`, the Inhibition % was 10.5%.

Regarding `O=C(Cc1ccc2c(c1)CCO2)Nc1cccc(S(=O)(=O)F)c1`, the Inhibition % worked out at 94.3%.

On to `Cc1nc(C(C)(C)C)nc(S)c1C(=O)O`, for which the Inhibition % was determined as 1.97%.

Consider `Cc1cc(NC(=O)CCl)no1`, for which the Inhibition % amounted to 3.42%.

Take `C=CC(=O)NCC1CCCSC1` (stereo not shown): the Inhibition % worked out at 13.8%.

On to `O=C(NCC1CCCC1)n1ccnc1`, for which the Inhibition % turned out to be 40.7%.

With `C=CC(=O)Nc1cccc2c1CCN(S(C)(=O)=O)C2`, the Inhibition % worked out at 3.82%.

In the case of `COc1ccccc1CS`, the Inhibition % is listed as 1.46%.

Take `O=C(CCl)c1cc2c3c(c1)CC(=O)N3CCC2`: the Inhibition % was 21.1%.

On to `Fc1ccc(C2CO2)nc1` (stereo not shown), for which the Inhibition % is 4.53%.

Regarding `CCN(Cc1ccc(Br)s1)C(=O)CCl`, the Inhibition % is recorded as 12.9%.

With `C=CC(=O)N1CCC(CC(=O)NC)CC1`, the Inhibition % is 5.8%.

`O=C(CCc1ccc(S(=O)(=O)F)cc1)N1CCCCC1`: the Inhibition % is recorded as 12.4%.

As to `N#Cc1c(N)nc2n1CCS2`, the Inhibition % stood at 4.18%.

`C=CC(=O)NC1C2CCOC2C12CCC2` (stereo not shown): the Inhibition % is reported as 8.04%.

Regarding `N#Cc1cc(F)ccn1`, the Inhibition % is 5.03%.

With `N#Cc1ncn(CC(=O)N(C2=CCCCC2)C2CC2)n1`, the Inhibition % is 29.4%.

The record behind these values is publication PMC9574860, “Chemical Toolkit for PARK7: Potent, Selective, and High-Throughput” (Journal of Medicinal Chemistry, 2022).
